According to the supplement of paper PMC4188521:

Compound: CCc1cnn2c(NCc3ccc[n+]([O-])c3)cc(N3CCCC[C@H]3CCO)nc12 [dinaciclib]
Assay: cell viability remaining relative to DMSO control; higher = less cytotoxic (more viable cells)
Conditions: 100 nM; 24 h
Outline: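 Remaining viability, expressed as a percentage of the DMSO control, compares luminescence in treated wells with that in DMSO-treated control wells. Solid tumour cell lines from commercial banks received 100 nM of the test compound for 24 hr, with final DMSO kept at ≤0.2%. Viability was read as ATP luminescence using CellTiter-Glo, and values are means from 2–6 plates run in triplicate wells.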

Target: AGS
- cell viability remaining: 46.7%

Target: HT1080
- cell viability remaining: 88.8%

Target: H508
- cell viability remaining: 75.7%

Target: LOVO
- cell viability remaining: 88.9%

Target: A673
- cell viability remaining: 29.2%

Target: T47D
- cell viability remaining: 87.6%

Target: LS1034
- cell viability remaining: 75%

Target: DU4475
- cell viability remaining: 72.3%

Target: C32
- cell viability remaining: 83%

Target: PC3
- cell viability remaining: 66.2%

Target: OV90
- cell viability remaining: 99.8%

Target: HS746T
- cell viability remaining: 83%

Target: COLO201
- cell viability remaining: 67.8%

Target: SW480
- cell viability remaining: 81.7%

Target: H28
- cell viability remaining: 107%

Target: SW1573
- cell viability remaining: 99%

Target: CORL105
- cell viability remaining: 49%

Target: MG63
- cell viability remaining: 86.8%

Target: H2122
- cell viability remaining: 48.2%

Target: MDAMB453
- cell viability remaining: 65.4%

Target: RD
- cell viability remaining: 41.1%

Target: COV318
- cell viability remaining: 79.8%

Target: COLO829
- cell viability remaining: 24.8%

Target: CCFSTTG1
- cell viability remaining: 70.6%

Target: H1792
- cell viability remaining: 60.9%

Target: FADU
- cell viability remaining: 31.8%

Target: CAL51
- cell viability remaining: 43.8%

Target: MSTO211H
- cell viability remaining: 68.4%

Target: MIAPACA2
- cell viability remaining: 41.2%

Target: HEC108
- cell viability remaining: 63%

Target: RMUGS
- cell viability remaining: 62%

Target: A2058
- cell viability remaining: 18.4%

Target: H1975
- cell viability remaining: 69.4%

Target: HOS
- cell viability remaining: 36.2%

Target: MDAMB231
- cell viability remaining: 57.6%

Target: SCC4
- cell viability remaining: 66.5%

Target: H460
- cell viability remaining: 52.2%

Target: SU8686
- cell viability remaining: 48.9%

Target: OVKATE
- cell viability remaining: 105%

Target: 2313287
- cell viability remaining: 65.6%

Target: LS180
- cell viability remaining: 85.7%

Target: SKMEL28
- cell viability remaining: 56.2%

Target: RMGI
- cell viability remaining: 83.4%

Target: MCAS
- cell viability remaining: 82.8%

Target: GRM
- cell viability remaining: 47%

Target: SW1088
- cell viability remaining: 58%

Target: IGROV1
- cell viability remaining: 103%

Target: KATOIII
- cell viability remaining: 87.5%

Target: HS600T
- cell viability remaining: 93.8%

Target: RL952
- cell viability remaining: 33.4%

Target: HCT8
- cell viability remaining: 51.3%

Target: CAL54
- cell viability remaining: 78.9%

Target: HCC44
- cell viability remaining: 85.8%

Target: SW403
- cell viability remaining: 74.9%

Target: NCI-H2110
- cell viability remaining: 56.9%

Target: HS294T
- cell viability remaining: 52.6%

Target: HPAFII
- cell viability remaining: 58.1%

Target: RKN
- cell viability remaining: 55.6%

Target: CFPAC1
- cell viability remaining: 85.5%

Target: HT144
- cell viability remaining: 48.6%

Target: HLE
- cell viability remaining: 37.7%

Target: SW1783
- cell viability remaining: 72.9%

Target: OV56
- cell viability remaining: 59.1%

Target: CAMA1
- cell viability remaining: 51.8%

Target: SKMEL30
- cell viability remaining: 62.5%

Target: SW1463
- cell viability remaining: 87.4%
